Measurements as given in PubChem BioAssay (Tox21).
Unmarked numbers belong to inactive results. Inconclusive results are not listed. Calls of active or inactive are those of the source. Calls come from the whole dose curve; as a rule, active = well fitted curve in the direction sought with a large enough effect in the repeat runs; inconclusive = weak or mixed curves; inactive = no such curve, though single readings can be large; an effect the other way counts as inactive or inconclusive.

assay: Caspase-3/7 induction in HepG2 cells by small molecules, qHTS assay (AID 1346978); details: HepG2 caspase-3/7 activation, Caspase-Glo luminescence, 17 h; series mostly up to 92.4 µM; caspase activation: at the top concentration; note: nearly all actives have a fitted effect of over 15% in size
Procedure, shortened: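 Wild-type HepG2 cells (2,000/well) were settled 5 h at 37 C, 5% CO2, then exposed to compounds in DMSO for 17 h. Caspase-3/7 activity was read by luminescence 30 min after adding Caspase-Glo 3/7 reagent at room temperature.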
% is set by controls: 0 for no effect and ±100 for the full control effect.

Structure (SMILES)	caspase activation	Potency
CC(=O)N(CC(O)CO)c1c(I)c(C(=O)NCCO)c(I)c(C(=O)NCC(O)CO)c1I (stereo not given)	-1.25% [at 42.5 µM]	
NC(=O)COCCN1CCN(C(c2ccccc2)c2ccc(Cl)cc2)CC1 (stereo not given)	-1.05% [at 42.5 µM]	
CC(=O)CC(C)(C)C1CCCCC1	5.35%	
C[C@H](NC(CCc1ccccc1)C(=O)O)C(=O)N1CCC[C@H]1C(=O)O (stereo not given in full)	3.66% [at 42.5 µM]	
CCC(=O)OC(C)c1ccccc1 (stereo not given)	0.854%	
OC[C@]1(O)OC[C@@H](O)[C@H](O)[C@@H]1O		inactive
C=COCC1CCC(CO)CC1 (stereo not given)	-0.475%	
CC1=CC(C)C(C=O)CC1 (stereo not given)	1.04%	
CCc1ccc(O)c(OC)c1	-0.683%	
CN1C(=O)N(C)C(O)C1O (stereo not given)	0.206%	
COC(=O)CC(C)=O	0.869%	
CC/C=C\CC/C=C/CO	-1.05%	
CCCCCCCCCCCCCCCCC	0.207%	
O=C1CCCC(=O)C1	0.251%	
Nc1c[n+](N2CCOCC2)no1	-0.0558% [at 42.5 µM]	
CO[C@]12C[C@@H](COC(=O)c3cncc(Br)c3)CN(C)[C@@H]1Cc1cn(C)c3cccc2c13	-0.691% [at 42.5 µM]	
CC(C)(c1ccc(O)cc1)c1ccc(O)cc1	4.34%	
COC(=O)NN	-3.45%	

Structure (SMILES)	caspase activation	Potency
O=C1CCCCCCCCCCCN1		inactive
O=C(O)c1ccccc1OP(=O)(O)O	-3.83% [at 42.5 µM]	
CCCCCCCCCCCCCC=O	-1.41% [at 8.39 µM]	
O=C(c1ccccc1)C1CCCCC1	4.7%	
O=C1CCCN1C1CCCCC1	-0.42%	
NCCCNCCSP(=O)(O)O	-1.36% [at 8.39 µM]	
Cc1c(O)cccc1O	-2.83%	
Cc1ccc(Cl)cc1Cl	2.33%	
CCC(C)C1CCCCC1=O (stereo not given)	0.796%	
CN1CCCC1	0.0144%	
CCOC(=O)c1ccc(C)cc1	-0.658%	
COC(=O)c1cc(C(=O)OC)cc(S(=O)(=O)O)c1	-0.312%	
C=C[Si](OC(=C)C)(OC(=C)C)OC(=C)C	-0.618%	
C=C(C)C(=O)OCCCCCCCC(C)C	-7.25%	
CCC(C)S (stereo not given)	-0.355% [at 3.27 µM]	
O=c1cc(CO)occ1O	1.86% [at 42.5 µM]	
CN(C)CCCNCCCN(C)C	-0.538%	

assay: Caspase-3/7 induction in CHO-K1 cells by small molecules, qHTS cell viability counter screen (AID 1346979); details: CellTiter-Fluor fluorescence, 17 h; series mostly up to 42.5 µM; activity change, negative = cytotoxicity: at the top concentration; note: nearly all actives have a fitted effect of over 35% in size; note: potency is the fitted concentration of half-maximal effect
Procedure, shortened: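 Viability readout by fluorescence (CellTiter-Fluor) on wild-type CHO-K1 cells exposed for 16hr at 37C and 5% CO2 to compounds delivered in DMSO; reagent incubated 1hr before reading.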

Structure (SMILES)	activity change, negative = cytotoxicity	Potency
CC(=O)N(CC(O)CO)c1c(I)c(C(=O)NCCO)c(I)c(C(=O)NCC(O)CO)c1I (stereo not given)	9.91%	
NC(=O)COCCN1CCN(C(c2ccccc2)c2ccc(Cl)cc2)CC1 (stereo not given)	14.3%	
CC(=O)CC(C)(C)C1CCCCC1	0.915% [at 92.4 µM]	
C[C@H](NC(CCc1ccccc1)C(=O)O)C(=O)N1CCC[C@H]1C(=O)O (stereo not given in full)	7.3%	
CCC(=O)OC(C)c1ccccc1 (stereo not given)	8.16% [at 92.4 µM]	
OC[C@]1(O)OC[C@@H](O)[C@H](O)[C@@H]1O		inactive
C=COCC1CCC(CO)CC1 (stereo not given)	7.85% [at 92.4 µM]	
CC1=CC(C)C(C=O)CC1 (stereo not given)	9.13% [at 92.4 µM]	
CCc1ccc(O)c(OC)c1	5.38% [at 92.4 µM]	
CN1C(=O)N(C)C(O)C1O (stereo not given)	5.91% [at 92.4 µM]	
COC(=O)CC(C)=O	4.59% [at 92.4 µM]	
CC/C=C\CC/C=C/CO	-0.391% [at 92.4 µM]	
CCCCCCCCCCCCCCCCC	7.26% [at 92.4 µM]	
O=C1CCCC(=O)C1	-0.991% [at 92.4 µM]	
Nc1c[n+](N2CCOCC2)no1	-5.64%	
CO[C@]12C[C@@H](COC(=O)c3cncc(Br)c3)CN(C)[C@@H]1Cc1cn(C)c3cccc2c13	-12.4%	
CC(C)(c1ccc(O)cc1)c1ccc(O)cc1		69.8 µM (active)
COC(=O)NN	1.61% [at 92.4 µM]	

Structure (SMILES)	activity change, negative = cytotoxicity	Potency
O=C1CCCCCCCCCCCN1		inactive
O=C(O)c1ccccc1OP(=O)(O)O	9.54%	
CCCCCCCCCCCCCC=O	0.0836% [at 8.39 µM]	
O=C(c1ccccc1)C1CCCCC1	2.68% [at 92.4 µM]	
O=C1CCCN1C1CCCCC1	-2.19% [at 92.4 µM]	
NCCCNCCSP(=O)(O)O	5.53% [at 8.39 µM]	
Cc1c(O)cccc1O	-1.48% [at 92.4 µM]	
Cc1ccc(Cl)cc1Cl	-1.33% [at 92.4 µM]	
CCC(C)C1CCCCC1=O (stereo not given)	1.08% [at 92.4 µM]	
CN1CCCC1	-3.86% [at 92.4 µM]	
CCOC(=O)c1ccc(C)cc1	4.86% [at 92.4 µM]	
COC(=O)c1cc(C(=O)OC)cc(S(=O)(=O)O)c1	9.15% [at 92.4 µM]	
C=C[Si](OC(=C)C)(OC(=C)C)OC(=C)C	-0.24% [at 92.4 µM]	
C=C(C)C(=O)OCCCCCCCC(C)C		1.09 µM (active)
CCC(C)S (stereo not given)	5.39% [at 3.27 µM]	
O=c1cc(CO)occ1O	11%	
CN(C)CCCNCCCN(C)C	8.61% [at 92.4 µM]	

assay: Caspase-3/7 induction in CHO-K1 cells by small molecules, qHTS assay (AID 1346980); details: CHO-K1 caspase-3/7 induction, Caspase-Glo luminescence, 17 h; series mostly up to 92.4 µM; caspase-3/7 activation: at the top concentration; note: nearly all actives have a fitted effect of over 15% in size
Procedure, shortened: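 Wild-type cells were seeded at 1,500 per well and settled 5 hr at 37 C, 5% CO2, then exposed to DMSO-dissolved compounds for 17 hr. Caspase-Glo 3/7 reagent was added, and luminescence was read after 30min at room temperature.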

Structure (SMILES)	caspase-3/7 activation	outcome
CC(=O)N(CC(O)CO)c1c(I)c(C(=O)NCCO)c(I)c(C(=O)NCC(O)CO)c1I (stereo not given)	0.0795% [at 42.5 µM]	
NC(=O)COCCN1CCN(C(c2ccccc2)c2ccc(Cl)cc2)CC1 (stereo not given)	0.0464% [at 42.5 µM]	
CC(=O)CC(C)(C)C1CCCCC1	2.23%	
C[C@H](NC(CCc1ccccc1)C(=O)O)C(=O)N1CCC[C@H]1C(=O)O (stereo not given in full)	0.823% [at 42.5 µM]	
CCC(=O)OC(C)c1ccccc1 (stereo not given)	0.546%	
OC[C@]1(O)OC[C@@H](O)[C@H](O)[C@@H]1O		inactive
C=COCC1CCC(CO)CC1 (stereo not given)	-0.21%	
CC1=CC(C)C(C=O)CC1 (stereo not given)	-0.5%	
CCc1ccc(O)c(OC)c1	0.0426%	
CN1C(=O)N(C)C(O)C1O (stereo not given)	-0.0232%	
COC(=O)CC(C)=O	0.25%	
CC/C=C\CC/C=C/CO	2.36%	
CCCCCCCCCCCCCCCCC	-0.659%	
O=C1CCCC(=O)C1	0.162%	
Nc1c[n+](N2CCOCC2)no1	-0.478% [at 42.5 µM]	
CO[C@]12C[C@@H](COC(=O)c3cncc(Br)c3)CN(C)[C@@H]1Cc1cn(C)c3cccc2c13	-2.15% [at 42.5 µM]	
CC(C)(c1ccc(O)cc1)c1ccc(O)cc1		inactive
COC(=O)NN	-0.782%	

Structure (SMILES)	caspase-3/7 activation	outcome
O=C1CCCCCCCCCCCN1		inactive
O=C(O)c1ccccc1OP(=O)(O)O	-0.491% [at 42.5 µM]	
CCCCCCCCCCCCCC=O	1.18% [at 8.39 µM]	
O=C(c1ccccc1)C1CCCCC1	1.76%	
O=C1CCCN1C1CCCCC1	-0.454%	
NCCCNCCSP(=O)(O)O	0.0901% [at 8.39 µM]	
Cc1c(O)cccc1O	0.311%	
Cc1ccc(Cl)cc1Cl	0.2%	
CCC(C)C1CCCCC1=O (stereo not given)	-1.01%	
CN1CCCC1	2.15%	
CCOC(=O)c1ccc(C)cc1	2.74%	
COC(=O)c1cc(C(=O)OC)cc(S(=O)(=O)O)c1	-1.56%	
C=C[Si](OC(=C)C)(OC(=C)C)OC(=C)C	-0.0479%	
C=C(C)C(=O)OCCCCCCCC(C)C	-0.978%	
CCC(C)S (stereo not given)	1.28% [at 3.27 µM]	
O=c1cc(CO)occ1O	0.0811% [at 42.5 µM]	
CN(C)CCCNCCCN(C)C	0.867%	
